Our source for the growth values is PubChem BioAssay (NCI).

This is part of a sample that, as a whole, favours compounds with a hit. Of some 83,000 tested, about 20% had one in any assay.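 Values shown are percent growth following 48 h exposure of cells in 96-well plates to a single concentration of compound; below 10 was considered active.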 Active and inactive are the calls of the source.

In the assay the test system is SNB-19 CNS. Description: NCI-60 one-dose screen, 48 h (100 = growth as untreated, 0 = no growth, -100 = all killed). The following applies: 10 µM unless noted.
With `C=C(C)[C@@H]1CC[C@]2(C(=O)OC)CC[C@]3(C)[C@H](CC[C@@H]4[C@@]5(C)C/C(=C/c6cccc(I)c6)C(=O)C(C)(C)[C@@H]5CC[C@]43C)[C@@H]12`, the growth is 94% (inactive).

For `N#Cc1c(-c2ccc(Cl)cc2)nc(NN=Cc2ccco2)nc1N1CCOCC1`, the growth was 80% (inactive).

`C=CC(=O)Nc1cccc(Nc2nc(SC)nc(-c3cccc([N+](=O)[O-])c3)c2C#N)c1`: the growth is 79.5% (inactive).

As to `COc1ccc(/C=C/C(=O)c2ccc(O)c(CN3CCN(c4cc5c(cc4F)c(=O)c(C(=O)O)cn5C4CC4)CC3)c2)cc1`, the growth is 24% (inactive).

As to `COc1cc2nc(N3CCCC3)nc(Nc3ccccc3)c2cc1OC`, the growth was 49.9% (inactive).

For `COc1cccc(-c2nc3sccn3c2-c2ccnc(NCCNS(=O)(=O)c3ccccc3)c2)c1`, the growth was 51.6% (inactive).

`COc1cc(/C=C/C(=O)c2c(C)oc3nc[nH]c(=O)c23)cc(OC)c1OC`: the growth was 93.6% (inactive).

For `C=C(C)[C@@H]1CC[C@]2(C(=O)OC)CC[C@]3(C)[C@H](CC[C@@H]4[C@@]5(C)C/C(=C/c6ccc(OC)cc6)C(=O)C(C)(C)[C@@H]5CC[C@]43C)[C@@H]12`, the growth was 108% (inactive).

Take `O=S(=O)(Nc1ccc(I)cc1F)c1ccc(-c2cnc(C3CC3)o2)cc1`: the growth was 62.8% (inactive).

With `COc1cc2nc(N3CCCC3)nc(NCCc3ccccc3)c2cc1OC`, the growth was 87.6% (inactive).

For the molecule `COc1ccc(Nc2nc(SC)nc(-c3cccc([N+](=O)[O-])c3)c2C#N)cc1`, the growth is 79% (inactive).

In the case of `COc1cc(CNc2oc(-c3ccccc3)c(-c3ccccc3)c2C#N)cc(CN2CCN(C)CC2)c1O`, the growth is 83.3% (inactive).

For the molecule `COc1ccc(-c2nc3ccc(-c4nc5ccc(N6CCN(c7ccncc7)CC6)cc5[nH]4)cc3[nH]2)cc1OC`, the growth is 40.9% (inactive).

In the case of `O=C1/C(=C/c2cn(-c3ccccc3)nc2-c2ccccc2)SC(=S)N1CCc1ccccc1`, the growth is 99% (inactive).

As to `CCCN1CCN(c2ccc3nc(-c4ccc5nc(-c6ccc(OCC)cc6)[nH]c5c4)[nH]c3c2)CC1`, the growth is 62% (inactive).

For the molecule `COc1cccc(-c2nc3sccn3c2-c2ccnc(NCCCNS(=O)(=O)c3cccc(F)c3)c2)c1`, the growth was 55% (inactive).

As for `Cn1c(=O)c2c(nc3n(-c4ccc(Cl)cc4Cl)c(Sc4nc(-c5ccccc5)c(C#N)c(=O)[nH]4)cn23)n(C)c1=O`, the growth was 24.7% (inactive).

In the case of `O=C(/C=C/c1ccccc1)c1ccc(O)c(CN2CCN(c3cc4c(cc3F)c(=O)c(C(=O)O)cn4C3CC3)CC2)c1`, the growth was 29.8% (inactive).

Turning to `C=CC(=O)Nc1cccc(-c2nc(SC)nc(Nc3ccccc3OC)c2C#N)c1`, the growth was 74.5% (inactive).

For the molecule `COc1cccc(-c2nc3sccn3c2-c2ccnc(NCCNS(=O)(=O)c3ccc(F)cc3)c2)c1`, the growth is 50.5% (inactive).

Regarding `COc1cc2nc(N3CCCC3)nc(NCc3ccccc3)c2cc1OC`, the growth was 95.6% (inactive).

Turning to `N#Cc1c(-c2ccc(Cl)cc2)nc(N/N=C/c2cccc(Br)c2)nc1N1CCOCC1`, the growth is 107% (inactive).

For the molecule `CSc1nc(-c2cccc(NC(=O)CCl)c2)c(C#N)c(=O)n1C`, the growth was 86.6% (inactive).

`C=CC(=O)Nc1cccc(-c2nc(SC)nc(NCCc3ccc(OC)c(OC)c3)c2C#N)c1`: the growth was 71.8% (inactive).

Consider `O=C(/C=C/c1cccc([N+](=O)[O-])c1)c1ccc(O)c(CN2CCN(c3cc4c(cc3F)c(=O)c(C(=O)O)cn4C3CC3)CC2)c1`, for which the growth was 47.2% (inactive).

In the case of `COc1cc(/C=C/C(=O)c2ccc(O)c(CN3CCN(c4cc5c(cc4F)c(=O)c(C(=O)O)cn5C4CC4)CC3)c2)cc(OC)c1OC`, the growth is 75.7% (inactive).

For the molecule `CC(C)(O)c1cn(CCCCN2C(=O)C(=O)c3ccccc32)nn1`, the growth is 95.9% (inactive).

As to `COC(=O)[C@]12CCC(C)(C)C[C@H]1[C@H]1C(=O)C[C@@H]3[C@@]4(C)c5c([nH]c6ccccc6c5=O)C(C)(C)[C@@H]4CC[C@@]3(C)[C@]1(C)CC2`, the growth is 75.3% (inactive).

For `N=C(N)c1ccc(-c2ccc(-c3ccc4ccccc4c3)s2)s1`, the growth is -40.4% (active).

For the molecule `C=CC(=O)Nc1cccc(-c2nc(SC)nc(NCCN3CCOCC3)c2C#N)c1`, the growth is 88.5% (inactive).

Consider `COc1cc(C=Nc2oc(-c3ccccc3)c(-c3ccccc3)c2C#N)cc(CN2CCCCC2)c1O`, for which the growth is 98.6% (inactive).

For `CC1=NN(c2nc(-c3ccc(Cl)cc3)c(C#N)c(N3CCOCC3)n2)C(=O)C1`, the growth was 94.6% (inactive).

In the case of `COc1cccc(Nc2nc(SC)nc(-c3cccc([N+](=O)[O-])c3)c2C#N)c1`, the growth was 67.2% (inactive).

In the case of `CSc1nc(NCCO)c(C#N)c(-c2cccc([N+](=O)[O-])c2)n1`, the growth is 90.7% (inactive).

In the case of `Cn1c(O)c(N=NC(=O)c2cc(-c3ccccc3)on2)c2ccccc21`, the growth was 98.2% (inactive).

Regarding `CSc1nc(Nc2cccc(NC(=O)/C(C#N)=C/c3c(Cl)cccc3Cl)c2)c(C#N)c(-c2cccc([N+](=O)[O-])c2)n1`, the growth was 72.5% (inactive).

For `COc1ccc(-c2nc3ccc(-c4nc5ccc(N6CCN(c7ccccc7)CC6)cc5[nH]4)cc3[nH]2)cc1OC`, the growth was -1.62% (active).

`O=C(N=Nc1c(O)[nH]c2ccccc12)c1cc(-c2ccccc2)on1`: the growth was 100% (inactive).

On to `O=C1CC(=NCC(=O)n2c(-c3ccccc3)nc3ccccc32)NN1`, for which the growth is 97.7% (inactive).
